Bioassay records: PubChem, National Center for Advancing Translational Sciences (NCATS)
HPGD block: inhibitors of human 15-hydroxyprostaglandin dehydrogenase (HPGD); P15428; purified HPGD, NADH fluorescence kinetic, PGE2 substrate; Potency, µM, inactives show top-dose activity change, negative = inhibition, actives largely listed as inhibitors; 150,000 tested, 4.3% active; AID 894; also: potency is read from the fitted curve at half-maximal effect
Target sequence (P15428 whole entry, looked up): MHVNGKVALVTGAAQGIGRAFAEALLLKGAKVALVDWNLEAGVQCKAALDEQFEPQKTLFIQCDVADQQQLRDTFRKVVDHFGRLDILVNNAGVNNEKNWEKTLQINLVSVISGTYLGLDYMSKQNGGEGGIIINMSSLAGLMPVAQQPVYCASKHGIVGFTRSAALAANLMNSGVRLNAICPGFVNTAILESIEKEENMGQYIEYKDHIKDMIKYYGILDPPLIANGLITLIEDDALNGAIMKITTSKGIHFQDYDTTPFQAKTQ
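NADH formation kinetics: reaction with 30 uM PGE2 and 1 mM NAD+ (final), 20 nM enzyme, Tris-HCl pH 8 with Tween 20, after 15 min compound preincubation at room temperature. Fluorescence change, last versus first of five reads.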
IMPase cell inh: IMPase inhibition in cells | P97697 | CHO-M1 cells, IP1 accumulation, HTRF TR-FRET ratio | inhibition (IP1 accumulation), % at 46.1 µM | 120,000 tested, under 10 active; active = well fitted curve in the direction sought with a large enough effect in the signal ratio, not every such curve was filed as active; inconclusive = small, poorly fitted or top-dose-only effect, or a change in a side signal; inactive = no such curve, though single readings can be large or run the other way; the % refers to the signal ratio;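 also: cells stimulated with carbachol in lithium chloride buffer; plate controls were DMSO basal wells for no effect and reference inhibitor wells for full effect; higher means more IMPase inhibition seen as more IP1 and lower FRET ratio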
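Carbachol-driven Gq signalling in CHO-M1 cells (2000/well) generates IP1. Compounds that block IMPase raise IP1 and so reduce the FRET signal from Eu-anti-IP1 and d2-IP1 after a 10 min room-temperature lysis.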
ALDH1A1 inh: inhibitors of human aldehyde dehydrogenase 1A1; Potency, µM (doses to about 75.3 µM), inactives show at the top dose activity, negative = inhibition, most hits filed as inhibitors; AID 1030; P00352; Purified ALDH1A1, NADH fluorescence, propionaldehyde substrate; 220,000 tested, 7.3% active;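 also: potency is read from the fitted curve at half-maximal effect; plate controls were no enzyme wells and a reference inhibitor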
Target sequence (P00352 whole entry, looked up): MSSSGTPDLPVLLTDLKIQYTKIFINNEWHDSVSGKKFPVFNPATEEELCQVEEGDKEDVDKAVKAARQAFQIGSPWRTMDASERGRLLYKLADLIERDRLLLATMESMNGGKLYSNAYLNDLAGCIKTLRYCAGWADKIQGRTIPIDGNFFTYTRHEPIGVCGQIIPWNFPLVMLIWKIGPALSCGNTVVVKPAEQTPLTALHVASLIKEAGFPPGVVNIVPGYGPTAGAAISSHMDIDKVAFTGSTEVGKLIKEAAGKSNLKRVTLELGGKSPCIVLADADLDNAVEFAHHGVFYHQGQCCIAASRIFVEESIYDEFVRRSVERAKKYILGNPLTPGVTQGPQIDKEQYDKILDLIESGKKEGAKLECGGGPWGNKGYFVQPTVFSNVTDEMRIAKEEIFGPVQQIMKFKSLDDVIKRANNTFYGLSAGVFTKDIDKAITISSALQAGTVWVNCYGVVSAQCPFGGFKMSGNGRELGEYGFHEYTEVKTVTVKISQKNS
Luc counter: blocks Kinase-Glo luciferase, a counter-screen artifact. Q27757. Kinase-Glo luciferase, ATP luminescence, 8 min. Potency, µM (highest dose often 38.3 µM), for inactives: top-dose activity change, negative = inhibition, actives largely listed as inhibitors. 200,000 tested, 0.28% active. AID 1379; active = well fitted inhibition curve with a large enough effect; inconclusive = small, poorly fitted or top-dose-only effect; also: potency is read from the fitted curve at half-maximal effect; nearly all actives have a fitted effect of over 60% in size
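Substrate mix (final 50 mM imidazole pH 7.2, 50 mM KCl, 7 mM MgCl2, 10 uM ATP, 0.01% Tween 20, 0.05% BSA) plus pin-tool compound, then Kinase-Glo detection mix; 8 min ambient, luminescence read.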
Lamin A splicing: LMNA splicing modulation; HeLa LMNA splicing GFP/RFP minigene ratio, 48 h; Potency, µM (series often up to 46.1 µM), for the others: top-dose ratio change, negative = inhibition, actives largely listed as inhibitors; 200,000 tested, 0.01% active; AID 1487; active = well fitted inhibition curve with a large enough effect in the signal ratio, with a control signal flat, not every such curve was filed as active; inconclusive = small, poorly fitted or top-dose-only effect, or effect the other way, or a change in a side signal; the % refers to the signal ratio; also: potency is read from the fitted curve at half-maximal effect
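Read-out is the ratio of GFP to DsRed2 object intensity, acquired by 488 nm laser-scanning cytometry on HeLa lamin A-EGFP minigene reporter cells. Compound incubation 48 hrs at 37 °C in Opti-MEM with 2% FBS; DMSO 0.5% final.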
PNC assembly inh: inhibitors of perinucleolar compartment assembly | 140,000 tested, 3.1% active | activity change (PNC), negative = inhibition, % at 10 µM | PC3M PTB-GFP, PNC prevalence imaging, 16 h; active compounds read low;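 active = readout at or below -70, meaning at least 70% loss of cells showing the perinucleolar compartment, a nuclear body marking cancer cells; inconclusive = readout between -30 and a set limit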;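 also: plate controls were DMSO wells for no effect and camptothecin positive control wells for full effect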
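Read-out is percentage of cells bearing a perinucleolar compartment, from automated 20x imaging of fixed, Hoechst-stained PC3M PTB-GFP cells. Cells were seeded 4 h, then exposed 16 h to compound (23 nl of library stock) in duplicate plates.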
* = called active by the depositor; u = inconclusive; x = no result shown; [ ] = dose if it differs, or a comment. An excerpt weighted towards active compounds, which were near 10% of everything screened. Unless noted, calls follow the shape of the dose curve; as a rule, active = well fitted inhibition curve with a large enough effect (not every such curve was filed as active); inconclusive = small, poorly fitted or top-dose-only effect, or another doubt; inactive = no such curve, though single readings can be large or run the other way. Unless noted, % is scaled to controls: 0 for no effect and ±100 for the full control effect.

SMILES	HPGD block	IMPase cell inh	ALDH1A1 inh	Luc counter	Lamin A splicing	PNC assembly inh
Cc1[nH]c2ccccc2c1-c1cc(-c2cc(-c3c(C)[nH]c4ccccc34)nc(N)n2)nc(N)n1	-4%	x	13%[13.5 µM]	-8%[7.66 µM]	x	x
CCN(CC)C(=O)c1sc(NC(=O)c2cccc([N+](=O)[O-])c2)c(C#N)c1C	7.1µM*	x	-11%	0%	-11%	22
COC(=O)c1cc(=O)[nH]c(=O)[nH]1	-7%	x	-3%[13.5 µM]	-2%[7.66 µM]	x	x
O=C(c1ccccc1)N1CCN(c2ncnc3sc4c(c23)CCC4)CC1	-14%	10	1.3µM*	0%	u	3
CC(C)(C)c1cc(CSC(=S)NC2CCS(=O)(=O)C2)c(Br)c(C(C)(C)C)c1 (stereo not given)	x	x	-9%	-5%	x	x
Cc1ccc(/C=N/n2c(C3CCCCC3)n[nH]c2=S)s1	11µM*	x	-3%	5%	-9%	7
Cc1cc2oc(=O)cc(CN3CCN(Cc4ccc5c(c4)OCO5)CC3)c2cc1C	-19%	-21	-20%	0%	-4%	44
N#CC1=C(S)N(c2ccccc2)C(c2ccc(-c3cccc(Cl)c3)o2)NC1=O (stereo not given)	32µM*	x	u	6%	0%	u
CCOC(=O)C1=C(O)/C(=C\c2ccc(OC)c(OC)c2)N=C1C	-12%	16	-8%	-3%	-1%	9
Cc1cc(C)cc(N2CCn3c2nc2c3c(=O)n(CCCc3ccccc3)c(=O)n2C)c1	x	x	x	x	2%[46 µM]	x
CCNc1ccc(S(=O)(=O)N(C)C)cc1NCC(=O)Nc1ccc(Br)cc1F	-22%	x	-1%	-3%	u	u
COc1ccc(N2C(=O)CC(Sc3nc4ccccc4s3)C2=O)cc1OC (stereo not given)	x	x	3.5µM*	-3%	u	x
CCn1cc(C(=O)N2CCc3ccccc3C2)c(=O)c2cc(S(=O)(=O)N3CCCCC3)ccc21	-3%	x	u	-1%	0%	44
C=CCNC(=O)N1CCc2nc(-c3ccccc3)c3c(c2C1)CO[C@@H](C)C3	7%	x	-5%[13.5 µM]	-5%[7.66 µM]	0%[9.22 µM]	x
CC(Sc1nc(-c2ccccc2)cc(C(F)(F)F)n1)C(=O)N1CCCCC1 (stereo not given)	7.1µM*	5	-10%	-2%	6%	64
COc1ccc(C2C(C(=O)NCCN(C)C)c3ccccc3C(=O)N2C)cc1OC (stereo not given)	x	-3	-3%	x	2%	u
C/C(=N\NC(=S)NCc1ccccc1)c1ccco1	x	x	32µM*	-3%	x	x
CSCCC(NC(=O)c1cc([N+](=O)[O-])ccc1Cl)C(=O)O (stereo not given)	-10%	2	3%	2%	-14%	-82*
COc1cc(C=O)ccc1OCCSc1ccc(C)cc1	18µM*	5	u	0%	-17%	13
CC12CCC(CC1=O)C2(C)C (stereo not given)	-10%	x	7.1µM*	x	x	x
O=C(/C=C\c1ccco1)Nc1cc([N+](=O)[O-])ccc1F	1%	x	u	0%	u	-134*
Cc1cc(Cl)c(S(=O)(=O)NCc2ccncc2)cc1OCC(N)=O	-4%	2	u	2%	-14%	-13
Cc1ccc(CN2CCN(Cc3cc(=O)c4ccccc4[nH]3)CC2CCO)o1 (stereo not given)	x	x	18µM*	-1%	x	x
Cc1cc2nc3[nH]c4c(Cl)cc(Cl)cc4c3nc2cc1C	-7%	x	-8%[13.5 µM]	-8%[7.66 µM]	x	x
CC(=O)c1ccc(N2C(=O)N(Cc3cc(C)ccc3C)c3ccccc3S2(=O)=O)cc1	x	x	x	x	21%[46 µM]	x
SMILES	HPGD block	IMPase cell inh	ALDH1A1 inh	Luc counter	Lamin A splicing	PNC assembly inh
CN(C)S(=O)(=O)c1ccc(C(=O)N2CCCC2c2nc3ccccc3s2)cc1 (stereo not given)	1%	x	11%	3%	-4%	u
COc1ccc(CNC(=O)CCS(=O)(=O)c2cccc3nonc23)cc1	-6%	8	18µM*	4%	0%	3
Cc1sc(NC(=O)c2sc3nc4c(C)cccc4cc3c2N)c(C#N)c1C	7.1µM*	-4	2.8µM*	-5%	1%	u
O=C1CN(C(=O)CSc2nc(-c3ccccc3)cs2)c2ccccc2N1	18µM*	x	7%	3%	u	-91*
COC(=O)[C@H](CCSC)NC(=O)C/C=C\[C@@H](C)[C@@H](CO)OC	x	x	7%[13.5 µM]	x	x	x
N#CC1=C(SCC(=O)c2ccc(Cl)cc2)NC2=C(C(=O)CCC2)C1c1ccco1 (stereo not given)	-20%	8	28µM*	-5%	1%	u
O=C(Nc1ccc(S(=O)(=O)N2CCCCCC2)cc1)c1ccc(Br)o1	u	-5	3%	-4%	3%	-2
O=Nc1c(O)[nH]c2ccccc12.[Cu].[O-]/N=C1/C(=[OH+])Nc2ccccc21	0%	x	1%[13.5 µM]	0%[7.66 µM]	x	x
Cc1cc(C(=S)N2CCOCC2)c(C)n1-c1ccc(F)cc1	x	x	2.8µM*	-2%	x	x
O=c1c2ccccc2c(-c2ccc(O)cc2)nn1-c1cccc(C(F)(F)F)c1	-10%	10	3%	0%	5%	-85*
Oc1ccc(C(=S)N2CCCCC2)cc1	u	-2	22µM*	-4%	-1%	u
O=C(NCc1n[nH]c(=S)n1Cc1ccccc1)c1ccc(Cl)cc1Cl	x	x	22µM*	1%	x	x
Cc1ccc(C(=O)c2coc3cc([N+](=O)[O-])c(O)c([N+](=O)[O-])c23)cc1	14µM*	10	u	-2%	u	43
Cc1ccc(C(=O)OCC(=O)NCc2cccs2)cc1	u	0	-4%	0%	-8%	39
COCCNc1nc(C)nc2c1nc(-c1ccccc1)n2CCN1CCCC1	u	x	u	-2%	x	x
CCN(CC)C(=O)c1sc2c(c1C)c(=O)n(-c1ccc(Cl)c(Cl)c1)c(=O)n2Cc1ccccc1C#N	x	x	x	x	9%[46 µM]	x
CN(C)/C=C/C(=O)c1ccc(Cl)cc1	18µM*	1	-6%	-6%	-8%	-12
O=C(CN1CCN(c2ccc(O)cc2)CC1)NC(c1ccccc1)c1ccccc1	u	x	13µM*	-4%	-6%	3
C[N+](C)(C)c1ccc([C@H](N)C(=O)O)cc1	-7%	x	-1%[13.5 µM]	-6%[7.66 µM]	x	x
Cc1ccc2c(c1)C(C)(C)[C@]1(C)NC(=O)CCN21	-13%	6	40µM*	1%	1%	58
CN(C)c1ccc(/C=C2/C(=O)Nc3ccccc32)cc1	-24%	22	u	-9%	x	x
Cc1ccc([N+](=O)[O-])cc1-c1ccc(/C=C(\C#N)c2[nH]nc(N)c2C#N)o1	2.2µM*	x	-7%	1%	u	43
O=C(NC(=S)NCc1ccccc1)c1ccccc1F	-25%	3	32µM*	-2%	-4%	44
O=C(N/N=C/c1coc2ccccc2c1=O)c1cccc([N+](=O)[O-])c1	x	x	28µM*	-1%	-6%[46 µM]	x
NS(=O)(=O)c1ccc(Cl)c(S(N)(=O)=O)c1	x	x	x	x	3%	x
